# Source: PubChem (several laboratories)
# Compounds with a hit are over-represented: about 4.5% of the library has one in this group of screens.
# Beta cell apopt – blocks beta cell apoptosis; protection from apoptosis, % (no concentration beside the values); INS-1E cytokine-induced death, ATP luminescence, 48 h; percent of positive-control rescue, neutral wells zero; AID 435005; 0.8% of 300,000 active;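 active = Every replicate reaches about 75%, or at least half do and their mean reaches it too, limit read from the data; inconclusive = At least half of replicates reach the limit but their mean does not; inactive = Under half of replicates reach the limit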;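 note: higher means more ATP so stronger rescue from cytokine killing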
# 697 NFkB inh – lowers PMA/ionomycin-induced NF-kB signal in 697 B cells; 697 B-cell NF-kB luciferase reporter, 16 h; AID 435022; inhibition, % at 4 µM; 0.33% of 330,000 active; in the data active = inhibition above about 35%
# Mdm2-MdmX inh – human Mdm2/MdmX binding inhibition | SaOS-2 split-luciferase Mdm2/MdmX complementation, luminescence | inhibition, % at 8 µM | 3% of 330,000 active;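 active = inhibition of at least 50% at 8 µM in the primary screen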
# Gli-Sufu antag – antagonists of Gli-Sufu signaling. Sufu-KO-LIGHT fibroblasts, Gli luciferase reporter luminescence. inhibition, % at 5 µM. 0.74% of 340,000 active;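 active = inhibition above about 55%, limit read from the data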
# Jurkat NFkB inh – inhibitors of the PMA/ionomycin-induced NF-kB reporter in Jurkat cells. PMA/ionomycin-induced NF-kB luciferase reporter, luminescence. inhibition, % at 4 µM. 0.53% of 330,000 active. AID 435003; in the data active = inhibition above about 50%
# CSC inhib – cancer stem cell inhibition; cancer stem cell-like cells viability, luminescence; inhibition, % at 7.5 µM; 1.1% of 300,000 active; in the data active = inhibition above about 75%; inconclusive = no clear call, values can overlap the other calls; tested in HMLE shEcad cells
# Mdm2-MdmX conf – human Mdm2/MdmX binding inhibition, confirmed; luminescent assay; 55% of 10,000 active; shares compounds with Mdm2-MdmX inh; AID 489028; inhibition, % at 8 µM; in the data active = inhibition above about 40%
# FLuc counter – counter-screen for Mdm2/MdmX inhibitors: full-length luciferase | shares compounds with Mdm2-MdmX inh | SaOS-2 full-length luciferase counterscreen, luminescence | inhibition, % at 8 µM | 77% of 6,200 active | AID 504607;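 active = mean inhibition at 8 µM reaching about 37%, which flags the compound as non-specific, limit read from the data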;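 note: p53-null SaOS-2 cells with luciferase driven by a doxycycline-inducible promoter; compound on cells about two nights before reading with doxycycline added after day one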
# Numbers stand for hits; n = inactive; u = inconclusive; x = no result given.
SMILES,Beta cell apopt,697 NFkB inh,Mdm2-MdmX inh,Gli-Sufu antag,Jurkat NFkB inh,CSC inhib,Mdm2-MdmX conf,others
CC(C)(C)OC(=O)NCCCC[C@H](NC(=O)c1[nH]cnc1C(=O)N[C@@H](Cc1ccccc1)C(=O)OC(C)(C)C)C(=O)OC(C)(C)C,n,n,62,n,n,n,n,
CCn1c(Oc2ccccc2C)nc2c1c(=O)n(C)c(=O)n2C,x,n,56.8,n,n,x,41.8,FLuc counter=42.9
CCCCCCCC/C=C\CCCCCCCC(=O)NCCO,n,n,n,n,n,n,x,
COc1cc2c3nnc(-c4ccc(F)cc4)c-3cn(Cc3ccccc3)c2cc1OC,n,n,99.9,n,n,n,93.5,FLuc counter=56.8
CC(/C=C1\SC(=S)N(CCC(=O)Nc2ccc(O)cc2)C1=O)=C\c1ccccc1,n,n,62,n,n,n,n,
O=C(NCCO)C(=O)Nc1cc2c3c(c1)CCC(=O)N3CCC2,n,n,n,n,n,n,x,
O=C(NCC1CCCO1)c1cc(Br)c(Br)s1 (stereo not given),x,n,n,n,n,n,x,
CC(=O)NC12CC3CC(C1)CC(C(=O)N1CCN(S(=O)(=O)c4ccc(C(C)C)cc4)CC1)(C3)C2,n,n,n,n,n,n,x,
O=C(Nc1cccc(-c2csc(Nc3cccc(C(F)(F)F)c3)n2)c1)c1cc([N+](=O)[O-])cc(C(F)(F)F)c1,n,n,64,n,n,n,n,
COc1cccc(CN(C)C(=O)C(CCSC)NS(=O)(=O)c2ccc3c(c2)OCCO3)c1OC (stereo not given),x,n,67.1,n,n,n,55.8,FLuc counter=71.7
Cc1ccc(NC(=S)N(CCN(C)C)Cc2cccs2)cc1,n,n,n,n,n,n,x,
CCCN(C(=O)CCSc1ccc(F)cc1)c1c(N)n(Cc2ccccc2)c(=O)[nH]c1=O,n,n,n,n,n,n,x,
COc1cc(C(=O)O/N=C(\N)c2ccccn2)cc(OC)c1OC,n,n,67.4,n,n,n,n,
Cc1cccc(N2CCN(C(=O)c3cc4c(=O)n(C)c5ccccc5c4n3C)CC2C)c1 (stereo not given),n,n,52,n,n,n,n,
Cc1nc(SCC(=O)Nc2ccccc2C(F)(F)F)c2c(=O)n(C)c(=O)n(C)c2n1,x,n,95,n,n,n,n,
O=C(CCl)N(O)c1ccc(C=Cc2ccccc2)cc1,x,x,x,n,x,x,x,
Cc1cccc(C(=O)OCC(=O)NN2C(=O)NC3(CCC(C)CC3)C2=O)c1O (stereo not given),n,n,n,n,n,n,x,
COc1ccc(OC)c(NC(=O)CC2C(=O)NCCN2C(=O)c2ccccc2)c1 (stereo not given),n,n,n,n,n,n,x,
COc1ccc(N/C=C/C(=O)c2cc(OC)c(OC)c(OC)c2)cc1,n,n,68,n,n,n,60,FLuc counter=57
COC(=O)C1=C(C(=O)OC)[C@@H]2N(Cc3ccccc3)c3ccccc3[C@@]23C[C@@H](C(=O)OC)N(C(=O)COCc2ccccc2)C3=N1,n,n,62.9,n,n,n,n,
Cc1ccc(NC(=O)Cn2nnc(C(=O)Nc3ccc(F)c(Cl)c3)c2N)cc1,x,n,n,n,n,n,x,
CCN(CC)Cc1cc2[nH]c3c4ccc(Cl)cc4ncc3c2cc1OC,x,n,54,n,n,x,n,
CC1CCC(NC(=O)c2cc(S(=O)(=O)N3CCCCC3)ccc2N2CCOCC2)CC1 (stereo not given),n,n,n,n,n,x,x,
Cc1ccn2cc(CCNC(=O)CC(C)(C)C)nc2c1,n,n,n,n,n,n,x,
Cc1nnc(SCC(=O)Nc2cc(-c3cc(C)c(C)cc3C)nn2-c2ccccc2)s1,n,n,n,n,n,n,x,
SMILES,Beta cell apopt,697 NFkB inh,Mdm2-MdmX inh,Gli-Sufu antag,Jurkat NFkB inh,CSC inhib,Mdm2-MdmX conf,others
COc1ccc2nc3cc(Cl)ccc3c(Nc3cc(C(C)C)c(O)cc3C)c2c1,113.8,n,94.3,n,n,103.3,64.0,FLuc counter=64.1
O=C(O)CC(c1ccc(C(F)(F)F)cc1)N1Cc2ccccc2C1=O (stereo not given),n,n,n,n,n,n,x,
Cc1ccc(C(=O)N2C(CC(=O)Nc3ccc(Cl)cc3)C(=O)NC3CCCCC32)cc1 (stereo not given),n,n,54,n,n,n,55,FLuc counter=n
CCOc1ccc(N2C=Nc3ccc(OCC)cc3C2)cc1,x,n,n,n,n,n,x,
CN(Cc1ccccc1)C(=O)COC(=O)CCN1C(=O)C2CC=CCC2C1=O (stereo not given),n,n,n,n,n,n,x,
COc1ccc(NS(=O)(=O)c2cc(NC(=O)/C=C/c3cccs3)ccc2N2CCOCC2)cc1,n,n,53.1,n,n,n,n,
Cc1ccc(C)c(C(=O)Cn2c(NCCO)nc3ccccc32)c1,n,n,n,n,n,n,x,
COc1cccc(NC(=O)c2cc(-c3cccnc3)nc3c(Cl)cccc23)c1,n,n,n,n,n,x,x,
O=C1OC(=O)c2cc([N+](=O)[O-])ccc21,n,n,n,n,n,n,x,
CCCCN(C)S(=O)(=O)c1ccc(C(=O)Nc2nnc(CSC)o2)cc1,x,n,51,n,n,n,n,
CC(C)[C@H](NS(=O)(=O)c1cccc(C(F)(F)F)c1)C(=O)OCC(=O)NC(=O)NCc1ccco1,n,n,n,n,n,n,x,
CC1CC(C)CN(CCCNC(=O)CN2C(=O)COc3ccc(S(=O)(=O)N4CCOCC4)cc32)C1 (stereo not given),n,n,n,n,n,n,x,
COc1ccc(-c2n[nH]c(C)c2-c2ccc(Cl)cc2)c(O)c1,n,n,n,n,n,n,x,
COc1cccc(CCN2CCC(CNS(=O)(=O)c3cc(-c4cc(C)no4)ccc3OC)CC2)c1,n,n,50.4,n,n,n,49.8,FLuc counter=71.9
CC(=O)COc1ccc2c(-c3cccc([N+](=O)[O-])c3)cc(=O)oc2c1,n,n,n,n,n,n,x,
CC(C)c1ccccc1OS(N)(=O)=O,n,n,n,n,n,n,x,
Oc1c(N=NC(=S)Nc2ccccc2F)c2ccccc2n1Cc1ccc(F)cc1,n,n,59.4,n,n,n,47.0,FLuc counter=55.2
COc1cccc(/C=N/NC(=O)c2c(C)nc3ccc(Br)cn23)c1,n,n,n,n,n,n,x,
Cc1cccc(CCNS(=O)(=O)c2ccc3c(c2)NC(=O)C(C)S3)c1 (stereo not given),n,n,n,n,n,n,x,
S=C(Nc1cccc(Cl)c1)N(CCCN1CCCC1)Cc1cccn1Cc1ccc(Cl)cc1,n,n,61.9,n,n,96.0,n,
O=C(NCc1ccccc1Cl)C(=O)NCC1OCCCN1S(=O)(=O)c1cccs1 (stereo not given),x,n,n,n,n,n,x,
COc1ccc(N2CCN(c3ccc(NC(=O)NN)cc3)CC2)cc1,n,n,n,n,n,n,x,
CC(C)CCNC(=O)C(=O)Nc1ccc2c(c1)N(S(=O)(=O)c1cccs1)CCC2,n,n,n,n,n,n,x,
